Experimental data published in PubChem BioAssay (NCI).
Compounds without any hit were thinned out: in the full panel of roughly 83,000, 20% have a hit.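 Each cell line was grown in a 96-well plate and treated with one concentration of compound for 48 hours. Values below 10 were considered active.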 Activity calls are given as the source filed them.

The compounds below were run on COLO 205 colon (assay: NCI-60 one-dose screen, 48 h (100 = growth as untreated, 0 = no growth, -100 = all killed)). Conditions: 10 µM unless noted.
With O=C1c2cc3c(cc2-c2c1c1ccc(F)cc1c(=O)n2C[C@H](O)[C@@H](O)[C@H](O)CO)OCO3 the growth was -31.1% (active).
With O=C(Nc1cccc2[nH]c(C(F)(F)F)nc12)c1ccc(-n2cnnn2)cc1 the growth was 105% (inactive).
With Fc1ccc(CNc2cccc3[nH]c(C(F)(F)F)nc23)cc1 the growth was 102% (inactive).
With O=C1c2cc3c(cc2-c2c1c1ccc(F)cc1c(=O)n2CCCNCCO)OCO3 the growth was -66.5% (active).
With N#CN1CC[C@H](C(=O)Nc2cc3cc(C(N)=O)ccc3cn2)C1 the growth was -70.1% (active).

Each compound was assayed on DU-145 prostate in the same assay as above. Conditions: 10 µM unless noted.
In the case of COc1cccc(/C=C2\Oc3cc(OCCN4CCCC4)ccc3C2=O)c1, the growth is reported as 98.5% (inactive).
COc1ccc(-c2nc3ccc(-c4nc5ccc(N6CCN(c7ccncc7)CC6)cc5[nH]4)cc3[nH]2)cc1OC was tested, and the growth was 42.7% (inactive).
In the case of Cc1ccc(C2=NN3C(C2)c2cc(Br)ccc2OC32CCN(Cc3ccccc3)CC2)o1 (centres undefined), the growth is reported as 98.8% (inactive).
With COc1cc2c(cc1-c1c(C)noc1C)ncc1nc(-c3ccccn3)n([C@H](C)COC(F)F)c12 the growth was 64.2% (inactive).
Cc1oc(-c2ccc(Cl)cc2Cl)cc1C(=O)Nc1nccs1 was tested, and the growth was 104% (inactive).
For COc1ccc2c(c1)c(-c1nonc1-c1cn(C)c3ccccc13)cn2C, the growth was 14.7% (inactive).
COC(=O)c1ccc(NC(=O)c2ccc(-c3cccc([N+](=O)[O-])c3)o2)cc1 was tested, and the growth was 110% (inactive).
COc1cccc(C2=NN3C(C2)c2cc(Br)cc(OC)c2OC32CCN(Cc3ccccc3)CC2)c1 (centres undefined) was tested, and the growth was 105% (inactive).
For O=C1c2cc3c(cc2-c2c1c1cc(F)c(F)cc1c(=O)n2CCCn1ccnc1)OCO3, the growth was 9.97% (active).
For Cc1ccc2c(C(C[N+](=O)[O-])c3ccccc3F)c(-c3ccccc3)[nH]c2c1 (centres undefined), the growth was 66.2% (inactive).
In the case of Cc1ccccc1COc1ccc(-c2onc(C)c2-c2ccc(Cl)cc2)cc1, the growth is reported as 77.4% (inactive).
COC[C@H](C)n1c(C2CCOCC2)nc2cnc3cc(-c4c(C)noc4C)c(OC)cc3c21 was tested, and the growth was 77.5% (inactive).
With C#CCOc1ccc2ncnc(NCc3cccc(NC(=O)CCl)c3)c2c1 the growth was 77.9% [8.25 µM] (inactive).
In the case of COc1cc(-c2nn(C)nc2-c2cc3ccccc3s2)cc(OC)c1OC, the growth is reported as 20.1% (inactive).
For O=C1NC(=S)N[C@H]1CC(=O)n1cnc2ccccc21, the growth was 109% (inactive).
O=S(=O)(Nc1ccc(I)cc1F)c1ccc(-c2cnc(C3CC3)o2)cc1 was tested, and the growth was 78.2% (inactive).
With CC[C@@H](C(=O)[C@@H](C)[C@@H](O)[C@H](C)[C@@H]1O[C@@H]([C@@H](CC)C(=O)O)CC[C@@H]1C)[C@H]1OC2(C=C[C@@H](O)[C@]3(CC[C@@](C)([C@H]4CC[C@](O)(CC)[C@H](C)O4)O3)O2)[C@H](C)C[C@@H]1C (some centres undefined) the growth was 45.8% (inactive).
In the case of CCOC(=O)c1csc(NC(=O)COc2cccc(/C=C3\CSc4ccccc4C3=O)c2)n1, the growth is reported as 87.1% (inactive).
For CN1CCN(c2ccc3nc(-c4ccc(OCCCCN5CCN(CCCCN6C(=O)c7cccc8cccc(c78)C6=O)CC5)cc4)[nH]c3c2)CC1, the growth was 45% (inactive).
In the case of Cc1ncc(C(=O)Nc2ccc(CN3CCN(C)CC3)c(C(F)(F)F)c2)cc1C#Cc1cnc2cccnn12, the growth is reported as 5.5% (active).
Cc1nc2c3c(-c4ccccc4)c(-c4ccccc4)oc3ncn2n1 was tested, and the growth was 104% (inactive).
With O=C(N/N=C/c1ccccc1O)c1ccccc1Nc1ccnc(C(F)(F)F)c1 the growth was 27.3% (inactive).
In the case of COC(=O)[C@]12CCC(C)(C)C[C@H]1[C@H]1C(=O)C[C@@H]3[C@@]4(C)c5c([nH]c6ccccc6c5=O)C(C)(C)[C@@H]4CC[C@@]3(C)[C@]1(C)CC2, the growth is reported as 86.5% (inactive).
With COc1ccc(-c2n[nH]nc2-c2csc3ccccc23)cc1OC the growth was 41.5% (inactive).
O=C1c2ccccc2C(=O)c2c(N=Nc3[nH]c(=S)[nH]c3O)cccc21 was tested, and the growth was 16.3% (inactive).
With Cn1c(NCCc2ccc(O)c(O)c2)nc2c1c(=O)n(Cc1ccc(Br)cc1)c(=O)n2C the growth was 78.9% (inactive).
In the case of Cc1ccc(/C=C2\SC(=S)N(CC(=O)NCCCN3CCOCC3)C2=O)cc1, the growth is reported as 104% (inactive).
For Cc1ccc(C2Oc3ccccc3C3CC(c4cccs4)=NN32)cc1 (centres undefined), the growth was 97% (inactive).
For C=CC(=O)Nc1cccc(-c2nc(SC)nc(NCCc3ccc(OC)c(OC)c3)c2C#N)c1, the growth was 56.9% (inactive).
In the case of Cc1nc(/N=C(\N)NC(=O)Nc2cccc([N+](=O)[O-])c2)sc1C, the growth is reported as 89.8% (inactive).
COc1ccc(-n2nc(C)c3c(Nc4ccc(NC(=O)Nc5ccc(Cl)c(C(F)(F)F)c5)cc4)ncnc32)cc1 was tested, and the growth was 23.8% (inactive).
O=C(/C=C/c1cccc([N+](=O)[O-])c1)c1ccc(O)c(CN2CCN(c3cc4c(cc3F)c(=O)c(C(=O)O)cn4C3CC3)CC2)c1 was tested, and the growth was 22% (inactive).
For CCC([N+](=O)[O-])S(=O)(=O)c1ccc(C)cc1 (centres undefined), the growth was 160% (inactive).
For Cc1cn2c(/C=C3/C(=O)Nc4c3ccc3ccccc43)c(C(F)(F)F)nc2s1, the growth was 4.07% (active).
With O=C1c2cc3c(cc2-c2c1c1ccc(F)cc1c(=O)n2C[C@H](O)[C@@H](O)[C@H](O)CO)OCO3 the growth was 2.47% (active).
In the case of O=C(Nc1cccc2[nH]c(C(F)(F)F)nc12)c1ccc(-n2cnnn2)cc1, the growth is reported as 102% (inactive).
For Fc1ccc(CNc2cccc3[nH]c(C(F)(F)F)nc23)cc1, the growth was 93.5% (inactive).
O=C1c2cc3c(cc2-c2c1c1ccc(F)cc1c(=O)n2CCCNCCO)OCO3 was tested, and the growth was -68.5% (active).
With N#CN1CC[C@H](C(=O)Nc2cc3cc(C(N)=O)ccc3cn2)C1 the growth was 7.18% (active).
